{"source": "the supplement of paper PMC8728848", "assay_in_all_cases": "glycan array binding signal (z-score within array); higher = stronger binding", "details_in_all_cases": "glycan notation: IUPAC condensed, linker removed", "key": {"[1]": {"target": "Fuc(a1-2)Gal(b1-3)[Fuc(a1-4)]GlcNAc(b1-3)[Gal(b1-4)GlcNAc(b1-6)]Gal(b1-4)Glc", "in_short": "(§1)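 The binding signal is a Z-score computed within each array. Data were drawn from 3228 arrays in the Consortium for Functional Glycomics database, restricted to those with a known protein sequence. Scores were averaged over arrays of the same protein sequence at different concentrations or buffers, and over linkers, and negative values can be taken as non-binding.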"}, "Fuc(a1-2)Gal(b1-4)Glc": {"target": "Fuc(a1-2)Gal(b1-4)Glc", "in_short": "as §1"}, "[2]": {"target": "Fuc(a1-2)Gal(b1-4)[Fuc(a1-3)]GlcNAc(b1-3)GalNAc", "in_short": "as §1"}, "[3]": {"target": "Fuc(a1-2)[Gal(a1-4)]Gal(b1-4)GlcNAc", "in_short": "as §1"}, "[4]": {"target": "Fuc(a1-2)[GalNAc(a1-3)]Gal", "in_short": "as §1"}, "[5]": {"target": "Fuc(a1-3)[Gal(b1-4)]GlcNAc(b1-6)GalNAc", "in_short": "as §1"}, "[6]": {"target": "Fuc(a1-3)[GalNAc(b1-4)]GlcNAc", "in_short": "as §1"}, "[7]": {"target": "Gal(a1-3)Fuc(a1-2)Gal(b1-4)GlcNAc(b1-3)[Gal(a1-3)Fuc(a1-2)Gal(b1-4)GlcNAc(b1-6)]GalNAc", "in_short": "as §1"}, "[8]": {"target": "Gal(a1-3)Gal(b1-3)GlcNAc(b1-2)Man(a1-3)[Gal(a1-3)Gal(b1-3)GlcNAc(b1-2)Man(a1-6)]Man(b1-4)GlcNAc(b1-4)GlcNAc", "in_short": "as §1"}, "[9]": {"target": "Gal(a1-3)Gal(b1-4)[Fuc(a1-3)]GlcNAc(b1-2)Man(a1-3)[Gal(a1-3)Gal(b1-4)[Fuc(a1-3)]GlcNAc(b1-2)Man(a1-6)]Man(b1-4)GlcNAc(b1-4)GlcNAc", "in_short": "as §1"}, "Gal(a1-4)Gal(b1-4)Glc": {"target": "Gal(a1-4)Gal(b1-4)Glc", "in_short": "as §1"}, "[10]": {"target": "Gal(b1-3)GlcNAc(b1-6)Gal(b1-4)GlcNAc", "in_short": "as §1"}, "[11]": {"target": "Gal(b1-3)[Fuc(a1-4)]GlcNAc(b1-2)Man(a1-3)[Gal(b1-3)[Fuc(a1-4)]GlcNAc(b1-2)Man(a1-6)]Man(b1-4)GlcNAc(b1-4)GlcNAc", "in_short": "as §1"}, "[12]": {"target": "Gal(b1-4)GlcNAc(b1-2)Man(a1-3)Man(b1-4)GlcNAc(b1-4)GlcNAc", "in_short": "as §1"}, "[13]": {"target": "Gal(b1-4)GlcNAc(b1-2)Man(a1-3)[Gal(b1-4)GlcNAc(b1-2)Man(a1-6)]Man(b1-4)GlcNAc(b1-4)[Fuc(a1-6)]GlcNAc", "in_short": "as §1"}, "[14]": {"target": "Gal(b1-4)GlcNAc(b1-2)Man(a1-6)Man(b1-4)GlcNAc(b1-4)GlcNAc", "in_short": "as §1"}, "[15]": {"target": "Gal(b1-4)GlcNAc(b1-3)[Gal(b1-4)GlcNAc(b1-6)]GalNAc", "in_short": "as §1"}, "[16]": {"target": "Gal(b1-4)GlcNAc(b1-6)[Gal(b1-3)]GalNAc", "in_short": "as §1"}, "Gal3S(b1-4)GlcNAc": {"target": "Gal3S(b1-4)GlcNAc", "in_short": "as §1"}, "[17]": {"target": "Gal3S(b1-4)[Fuc(a1-3)]Glc", "in_short": "as §1"}, "Gal3S4S(b1-4)GlcNAc": {"target": "Gal3S4S(b1-4)GlcNAc", "in_short": "as §1"}, "Gal3S6S(b1-4)GlcNAc": {"target": "Gal3S6S(b1-4)GlcNAc", "in_short": "as §1"}, "GalNAc(b1-3)Gal": {"target": "GalNAc(b1-3)Gal", "in_short": "as §1"}, "Glc(b1-4)Glc": {"target": "Glc(b1-4)Glc", "in_short": "as §1"}, "[18]": {"target": "GlcNAc(a1-4)Gal(b1-4)GlcNAc(b1-3)Gal(b1-4)GlcNAc", "in_short": "as §1"}, "[19]": {"target": "GlcNAc(a1-4)Gal(b1-4)GlcNAc(b1-3)Gal(b1-4)[Fuc(a1-3)]GlcNAc(b1-3)Gal(b1-4)[Fuc(a1-3)]GlcNAc", "in_short": "as §1"}, "[20]": {"target": "GlcNAc(a1-6)Gal(b1-4)GlcNAc", "in_short": "as §1"}, "[21]": {"target": "GlcNAc(b1-6)Gal(b1-4)GlcNAc", "in_short": "as §1"}, "Kdn(a2-3)Gal(b1-3)GalNAc": {"target": "Kdn(a2-3)Gal(b1-3)GalNAc", "in_short": "as §1"}, "[22]": {"target": "Man(a1-2)Man(a1-3)[Man(a1-2)Man(a1-6)]Man", "in_short": "as §1"}, "[23]": {"target": "Man(a1-2)Man(a1-3)[Man(a1-2)Man(a1-6)]Man(a1-6)[Man(a1-2)Man(a1-2)Man(a1-3)]Man", "in_short": "as §1"}, "[24]": {"target": "Man(a1-2)Man(a1-3)[Man(a1-2)Man(a1-6)]Man(a1-6)[Man(a1-2)Man(a1-2)Man(a1-3)]Man(b1-4)GlcNAc(b1-4)GlcNAc", "in_short": "as §1"}, "[25]": {"target": "Man(a1-2)Man(a1-6)[Man(a1-3)]Man(a1-6)[Man(a1-2)Man(a1-2)Man(a1-3)]Man(b1-4)GlcNAc(b1-4)GlcNAc", "in_short": "as §1"}, "[26]": {"target": "Neu5Ac(a2-3)Gal(b1-3)[Neu5Ac(a2-6)]GalNAc", "in_short": "as §1"}, "[27]": {"target": "Neu5Ac(a2-3)Gal(b1-4)GlcNAc(b1-6)[Neu5Ac(a2-3)Gal(b1-3)]GalNAc", "in_short": "as §1"}, "Neu5Ac(a2-6)Gal(b1-4)Glc": {"target": "Neu5Ac(a2-6)Gal(b1-4)Glc", "in_short": "as §1"}, "[28]": {"target": "Neu5Ac(a2-6)Gal(b1-4)GlcNAc(b1-2)Man(a1-3)[Man(a1-6)]Man(b1-4)GlcNAc(b1-4)GlcNAc", "in_short": "as §1"}}, "note": "Many of the other results were omitted from the sample, so the strongest signals are more common in it than they were."}
{"binder": "Eosinophil cationic protein (ECP) (Homo sapiens), P12724 (protein) MVPKLFTSQICLLLLLGLMGVEGSLHARPPQFTRAQWFAIQHISLNPPRCTIAMRAINNYRWRCKNQNTFLRTTFANVVNVCGNQSIRCPHNRTLNNCHRSRFRVPLLHCDLINPGAQNISNCTYADRPGRRFYVVACDNRDPRDSPRYPVVPVHLDTTI", "values": [{"measurement": "glycan array binding signal (z-score)", "setting": "[1]", "result": -0.315}, {"measurement": "glycan array binding signal (z-score)", "setting": "Fuc(a1-2)Gal(b1-4)Glc", "result": -0.348}, {"measurement": "glycan array binding signal (z-score)", "setting": "[2]", "result": 2.14}, {"measurement": "glycan array binding signal (z-score)", "setting": "[3]", "result": -0.421}, {"measurement": "glycan array binding signal (z-score)", "setting": "[4]", "result": -0.298}, {"measurement": "glycan array binding signal (z-score)", "setting": "[5]", "result": 2.25}, {"measurement": "glycan array binding signal (z-score)", "setting": "[6]", "result": -0.183}, {"measurement": "glycan array binding signal (z-score)", "setting": "[7]", "result": 0.494}, {"measurement": "glycan array binding signal (z-score)", "setting": "[8]", "result": 1.32}, {"measurement": "glycan array binding signal (z-score)", "setting": "[9]", "result": 2.23}, {"measurement": "glycan array binding signal (z-score)", "setting": "Gal(a1-4)Gal(b1-4)Glc", "result": -0.102}, {"measurement": "glycan array binding signal (z-score)", "setting": "[10]", "result": -0.17}, {"measurement": "glycan array binding signal (z-score)", "setting": "[11]", "result": 0.007}, {"measurement": "glycan array binding signal (z-score)", "setting": "[12]", "result": -0.103}, {"measurement": "glycan array binding signal (z-score)", "setting": "[13]", "result": 0.16}, {"measurement": "glycan array binding signal (z-score)", "setting": "[14]", "result": -0.08}, {"measurement": "glycan array binding signal (z-score)", "setting": "[15]", "result": -0.091}, {"measurement": "glycan array binding signal (z-score)", "setting": "[16]", "result": -0.081}, {"measurement": "glycan array binding signal (z-score)", "setting": "Gal3S(b1-4)GlcNAc", "result": 0.818}, {"measurement": "glycan array binding signal (z-score)", "setting": "[17]", "result": 2.4}, {"measurement": "glycan array binding signal (z-score)", "setting": "Gal3S4S(b1-4)GlcNAc", "result": -0.557}, {"measurement": "glycan array binding signal (z-score)", "setting": "Gal3S6S(b1-4)GlcNAc", "result": 2.7}, {"measurement": "glycan array binding signal (z-score)", "setting": "GalNAc(b1-3)Gal", "result": -0.382}, {"measurement": "glycan array binding signal (z-score)", "setting": "Glc(b1-4)Glc", "result": 0.024}, {"measurement": "glycan array binding signal (z-score)", "setting": "[18]", "result": 8.33}, {"measurement": "glycan array binding signal (z-score)", "setting": "[19]", "result": 4.18}, {"measurement": "glycan array binding signal (z-score)", "setting": "[20]", "result": 3.15}, {"measurement": "glycan array binding signal (z-score)", "setting": "[21]", "result": 0.126}, {"measurement": "glycan array binding signal (z-score)", "setting": "Kdn(a2-3)Gal(b1-3)GalNAc", "result": 0.204}, {"measurement": "glycan array binding signal (z-score)", "setting": "[22]", "result": -0.495}, {"measurement": "glycan array binding signal (z-score)", "setting": "[23]", "result": -0.174}, {"measurement": "glycan array binding signal (z-score)", "setting": "[24]", "result": -0.101}, {"measurement": "glycan array binding signal (z-score)", "setting": "[25]", "result": 0.498}, {"measurement": "glycan array binding signal (z-score)", "setting": "[26]", "result": -0.097}, {"measurement": "glycan array binding signal (z-score)", "setting": "[27]", "result": -0.004}, {"measurement": "glycan array binding signal (z-score)", "setting": "Neu5Ac(a2-6)Gal(b1-4)Glc", "result": 0.151}, {"measurement": "glycan array binding signal (z-score)", "setting": "[28]", "result": -0.018}]}
